Data on 40 compounds can be found in ChEMBL document CHEMBL3988442, “University of Dundee, Small-Polar-MMV Screening Library” (2021).

Each structure is given as a SMILES string.

The target of the test is AMP-activated protein kinase, AMPK (Homo sapiens) (UniProt P54646+O43741+P54619+Q9UGJ0+Q9Y478+Q13131+Q9UGI9). The test can be described thus: AMP-dependent Kinase enzyme assay. An in vitro enzyme assay that detects ADP turnover that is directly proportional to AMPK activity. This uses naive AMPK that is activated during the assay with MK-8722. The format is functional. The note with it: 30 µM. Set-up: scale not given: direction of the effect not stated beside the values.
In the case of `O=C1CN(C(=O)c2cc3ccc(Br)cc3[nH]2)CCN1`, the Percent Effect came to 91%. As for `c1cncc(CNCCc2cccs2)c1`, the Percent Effect was -7.73%. Consider `Cc1nc(CN2CCOCC2c2[nH]ncc2C)cs1` (stereo not given), for which the Percent Effect turned out to be 12.1%. For `CCCN1CCC(N2CCC(Cn3cc(CC(C)O)nn3)CC2)CC1` (stereo not given), the Percent Effect was -7.12%. On to `CC(C)(NCCCOc1ccc(C#N)cc1)c1nccs1`, for which the Percent Effect stood at 3.77%.

With `Cc1ccc(Oc2cc(CN)ccn2)cc1C`, the Percent Effect was -98.1%. For `COc1ccc(CN(C)Cc2c(C)noc2C)c(Br)c1OC`, the Percent Effect was determined as 2.55%. Consider `Cc1cc(C(=O)NCCC2CCN(C)CC2)ccc1N(C)S(C)(=O)=O`, for which the Percent Effect came out at 6.31%. The result for `COC(=O)C1CCN(C(=O)Cn2nc(C)nc2-c2ccccc2)CC1` reads -7.76%.

Consider `O=C(NCc1ccccn1)c1cc2n(n1)CCNC2`, for which the Percent Effect is 11.8%.

For the compound `Cc1cccc(-c2nccnc2C2CCCN(C)C2)c1` (stereo not given), the Percent Effect came out at 11.8%.

On to `O=C(NCCS(=O)(=O)N1CCN(c2ncccn2)CC1)C1CCCC1`, for which the Percent Effect was -1.53%.

Take `CC(CN1CCOCC1)NC(=O)N1CCCC1` (stereo not given): the Percent Effect was 12.9%. Turning to `CO[C@@H]1c2ccccc2C2(CCN(C(=O)CNS(C)(=O)=O)CC2)[C@H]1O`, the Percent Effect came out at 19.3%.

As to `O=C(c1cccc2ccnn12)N1CCCC1Cn1cccn1` (stereo not given), the Percent Effect was -1.71%.

`CC(C)(C)c1n[nH]cc1CNC1CCC(O)CC1` (stereo not given): the Percent Effect is -0.675%. For `Cc1nc(CC(C)C)cc(C(=O)N2C[C@@H](N(C)C)[C@H](C(C)C)C2)n1`, the Percent Effect was -4.31%.

For the compound `O=C1NCC(C(=O)NCc2ccccc2CN2CCOCC2)N1` (stereo not given), the Percent Effect was -5.09%.

Consider `COc1ccc(CCC(C)Nc2cccc(SC)c2)cc1` (stereo not given), for which the Percent Effect was -6.2%. Regarding `O=C(NCCc1cc(N2CCOCC2)nc(NC2CC2)n1)C1CC1`, the Percent Effect amounted to 23.1%. As to `CC(C)C(C)NC(=O)Nc1cccc(OCC#N)c1` (stereo not given), the Percent Effect was -3.11%.

Take `Cc1c(Br)cccc1CSc1nnc(CO)n1C`: the Percent Effect worked out at 4.59%.

Take `COc1ccc(Cl)cc1CN(C)C(=O)CN1C(=O)OC[C@@H]1C(C)C`: the Percent Effect was determined as 1.71%. The value for `CC(OCC1CC1)C(=O)Nc1cccc(C(=O)Nc2ccccn2)c1` (stereo not given) was 23.1%; that for `Cc1nn(C)c(C)c1C1CCCN1C(=O)c1cc(C(N)=O)cs1` (stereo not given) was -0.756%; that for `COc1ccc(CCNC(=O)c2ccc(=O)n(C)c2)c(Cl)c1` was 5.99%. In the case of `CCn1cnnc1CNC(=O)N1CCOC(c2ccc(F)cc2)C1` (stereo not given), the Percent Effect is -5.45%. The value for `CC(NC(=O)NCc1ccccn1)c1cccs1` (stereo not given) was -0.209%. Take `COc1ccc(C(=O)NCc2ccco2)nn1`: the Percent Effect is -4.45%. For `O=C(NC1CC1)c1cnc2n1CCCC2`, the Percent Effect is -4.04%. The result for `CNc1ccc(C2CN(c3nc(C)cc(C)n3)CCO2)nc1` (stereo not given) reads 18%.

Consider `CC(C)c1nnc(C2CCN(CC(=O)Nc3cccnc3)CC2)o1`, for which the Percent Effect is -5.27%. With `Cc1ccc(OCc2occc2C(=O)N2CC[C@H](CO)[C@@H](O)C2)cc1`, the Percent Effect amounted to 14.2%.

As to `Cc1n[nH]c(C)c1CNc1ccc(-c2nc(C3CC3)no2)cn1`, the Percent Effect was -4.61%. As to `O=C1OCCCN1Cc1nc(-c2ccc(N3CCCCC3)cc2)no1`, the Percent Effect was -1.59%. Take `N#Cc1cc(S(N)(=O)=O)ccc1N1CCN(c2ccccc2)CC1`: the Percent Effect turned out to be 10.8%. Regarding `CC1CCCCN1C(=O)COc1nc(C(C)(C)C)no1` (stereo not given), the Percent Effect was -0.675%. The result for `Cc1cc(CC(C)NC(=O)c2n[nH]c3c2CCC3)n[nH]1` (stereo not given) reads 3.64%; that for `O=C(NCc1sc2ccccc2c1Cl)c1cc2n(n1)CCNC2`, 10.8%; that for `COc1ccc(CNC(C)c2cnn(C)c2)cc1OC1CCCC1` (stereo not given), 8.55%.
